SMILES strings stand for the structures. For some of these results: Potency and affinity values are given separately. Activity calls are given as the source filed them.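 Rule for the calls, unless noted: active = dose curve with midpoint inside tested range, moderate steepness, plateau gap beyond fit error, low compound glow and bead-link interference; inactive = the rest.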

The subject of the first test is Ras-related protein Rab-7a (dog), GTP binding. Nature of the test: Rab7 GTP binding inhibitors, potency, dose response, biochemical, wildtype, multiplex bead flow cytometry (AID 1336; call rule not given here). Conditions: bead-based flow cytometry, fluorescent GTP binding to Rab7; series mostly up to 100 µM; GTP binding, % of control: at the top concentration. Background: In flow cytometry, cells or beads pass a laser one at a time.
Turning to `CC(C)N(C)NC(=S)Nc1ccccc1`, the “GTP binding, % of control” value is 65% (inactive).
On the same count and under the same terms, under `C=CC#CC[N+]1(CC#Cc2ccccc2)CCOCC1` stands 58.7% (inactive); under `CC1=C(C(=O)Nc2ccccc2)C(c2ccc(Cl)cc2)n2c(s/c(=C/c3cccc(OCC(=O)O)c3)c2=O)=N1` (stereo unspecified), 80.2% (inactive).
The same measure, in the same setting: under `CCOC(=O)c1c(-c2ccccc2)csc1NC(=O)/C(C#N)=C/c1ccc(O)c(OC)c1` stands 85.3% (inactive); under `COc1ccc(/C=N/Nc2ncnc3sc4c(c23)CCCC4)cc1O`, 54.3% (inactive); under `Cc1ccc(C)c(OCc2ccc(C(=O)O)o2)c1`, 71.3% (inactive).
The same measure, in the same setting: under `CCCCNC(=O)c1cc([N+](=O)[O-])[nH]n1` stands 60.8% (inactive).
`Cc1ccc(Nc2n[nH]c(C)c2[N+](=O)[O-])c(C)c1`: the “GTP binding, % of control” value is 64.4% (inactive).
For the compound `O=c1c2ccccc2nc2c3ccccc3c(Cl)nn12`, the “GTP binding, % of control” value was 83.9% (inactive).
As to `O=C(O)/C=C/C(=O)Nc1cccnc1`, the “GTP binding, % of control” value is 64.4% (inactive).
The same measure, in the same setting: for `COc1ccc(/C=C2\SC(=S)N(CCCC(=O)NNC(=O)c3ccccc3O)C2=O)cc1` the value was 76.9% (inactive); for `CCC/C(O)=C1\C(=O)CC(C)(C)CC1=Nc1ccccc1OC`, 90.4% (inactive); for `CC(=O)NC1CC2CCCC(C1)N2C(=O)Nc1ccc(Cl)c(C(F)(F)F)c1` (stereo unspecified), 58.5% (inactive).
Take `CCCCn1c(O)c(N=NC(=O)c2ccccc2NS(=O)(=O)c2cccs2)c2ccccc21`: the “GTP binding, % of control” value was 87.6% (inactive).
The same measure, in the same setting: for `Cc1c(C(=O)N2CCc3ccccc3C2)oc2ccc(S(=O)(=O)N3CCCCCC3)cc12` the value was 72.2% (inactive).
As for `COc1cc2[nH]c(=S)nc(Nc3ccc(NC(C)=O)cc3)c2cc1OC`, the “GTP binding, % of control” value was 71.2% (inactive).
Still for that read-out and setting: under `O=C(CSc1nnc2c(n1)[nH]c1ccccc12)Nc1ccc(S(=O)(=O)Nc2ncccn2)cc1` stands 68.9% (inactive).
Still for that read-out and setting: for `CCCN1C(=O)/C(=C\C=C2/Sc3ccccc3N2CC)SC1=S` the value was 67.8% (inactive).
`C=CCn1c(COc2ccc(F)cc2)nnc1SCC(=O)c1c[nH]c2c(CC)cccc12`: the “GTP binding, % of control” value was 65.7% (inactive).
On the same count and under the same terms, under `O=C(CSc1ccc2nnc(-c3ccccn3)n2n1)Nc1ccc2c(c1)OCO2` stands 57.3% (inactive).
Still for that read-out and setting: for `COc1ccccc1C(=O)Nc1nc(-c2ccc3c(c2)OCCO3)cs1` the value was 66.7% (inactive).
`COc1ccc(O)c(-c2cc(C(F)(F)C(F)F)nc(-c3ccccc3)n2)c1`: the “GTP binding, % of control” value was 61.1% (inactive).

A further test deals with Ras-related C3 botulinum toxin substrate 1 (Homo sapiens) (UniProt P63000). Nature of the test: wildtype Rac1 GTP binding inhibitors, dose response, biochemical, multiplex bead flow cytometry (AID 1340). Conditions: GST-Rac1 beads, Bodipy-FL-GTP binding; at 100 µM (top of the series) unless noted.
The compound `O=C(O)c1c(C(F)(F)F)ccnc1SCc1ccccc1` came in with a GTP binding signal, raw median fluorescence (lower = inhibition) (MCF (arbitrary fluorescence units)) of 55.9.
On the same count and under the same terms, under `Cc1cc(C)n2nc(C(=O)N3CCCC(CNS(=O)(=O)c4cccs4)C3)cc2n1` (stereo unspecified) stands 284.
On the same count and under the same terms, under `CCC(C)C(=O)Nc1ccc(OC)cc1OC` (stereo unspecified) stands 186; under `Cc1ccc(-n2nc3c(SCCN4CCOCC4)nnc(C)c3c2C)cc1`, 194.
As to `CCCCCn1nc(C(=O)OCC(=O)c2c(N)n(C)c(=O)n(C)c2=O)c2ccccc2c1=O`, the GTP binding signal, raw median fluorescence (lower = inhibition) (MCF (arbitrary fluorescence units)) was determined as 232.
Still for that read-out and setting: under `COCCCNc1nc(=S)[nH]c2cc(OC)c(OC)cc12` stands 99; under `COc1ccccc1Oc1ccccc1C(=O)O`, 271.
The same measure, in the same setting: for `Cc1nn(CCc2nn[nH]n2)c2nc(-c3ccc(C4CCCCC4)cc3)cc(C(F)(F)F)c12` the value was 249.
In turn, `O=c1c2ccc([N+](=O)[O-])cc2ncn1CCOc1ccccc1` yielded a GTP binding signal, raw median fluorescence (lower = inhibition) (MCF (arbitrary fluorescence units)) of 188.
The same measure, in the same setting: for `CSc1nnc(-c2cc(Br)ccc2N=Cc2c(C)[nH]n(-c3ccccc3)c2=O)c(=O)[nH]1` the value was 183.
The same measure, in the same setting: under `Cc1ccc(N=Nc2c(N)[nH]n3c(=O)cc(C)nc23)cc1` stands 0; under `O=C(N/N=C/c1c(O)n(Cc2ccccc2)c(=O)c2ccccc12)c1cccnc1`, 87; under `CCn1cc(C(=O)OCC(=O)c2cc(C)n(-c3cccc(C(F)(F)F)c3)c2C)c(=O)c2ccc(C)nc21`, 137.
`Cc1sc2ncnc(N/N=C/c3ccc(O)cc3)c2c1C` returned a GTP binding signal, raw median fluorescence (lower = inhibition) (MCF (arbitrary fluorescence units)) of 312.
Same read-out and setting: for `O=c1[nH]c2ccc(S(=O)(=O)NCc3ccccc3)cc2[nH]1` the value was 218.
Same read-out and setting: under `CCc1ccc(Cn2nnc(C(=O)O)c2C(=O)O)cc1` stands 30.7; under `Cc1cc(NS(=O)(=O)c2ccc(NC(=O)c3cc4c(=O)n5ccccc5nc4s3)cc2)nc(C)n1`, 166; under `CC(C)N(C)NC(=S)Nc1ccccc1`, 210.
On the same count and under the same terms, under `C=CC#CC[N+]1(CC#Cc2ccccc2)CCOCC1` stands 537; under `CC1=C(C(=O)Nc2ccccc2)C(c2ccc(Cl)cc2)n2c(s/c(=C/c3cccc(OCC(=O)O)c3)c2=O)=N1` (stereo unspecified), 176; under `CCOC(=O)c1c(-c2ccccc2)csc1NC(=O)/C(C#N)=C/c1ccc(O)c(OC)c1`, 233.
For `COc1ccc(/C=N/Nc2ncnc3sc4c(c23)CCCC4)cc1O`, the GTP binding signal, raw median fluorescence (lower = inhibition) (MCF (arbitrary fluorescence units)) is 112.
On the same count and under the same terms, under `Cc1ccc(C)c(OCc2ccc(C(=O)O)o2)c1` stands 39.9.
Same read-out and setting: under `CCCCNC(=O)c1cc([N+](=O)[O-])[nH]n1` stands 282.
Turning to `Cc1ccc(Nc2n[nH]c(C)c2[N+](=O)[O-])c(C)c1`, the GTP binding signal, raw median fluorescence (lower = inhibition) (MCF (arbitrary fluorescence units)) was determined as 194.
The same measure, in the same setting: for `O=c1c2ccccc2nc2c3ccccc3c(Cl)nn12` the value was 213; for `O=C(O)/C=C/C(=O)Nc1cccnc1`, 200.
The compound `COc1ccc(/C=C2\SC(=S)N(CCCC(=O)NNC(=O)c3ccccc3O)C2=O)cc1` came in with a GTP binding signal, raw median fluorescence (lower = inhibition) (MCF (arbitrary fluorescence units)) of 203.
On the same count and under the same terms, for `CCC/C(O)=C1\C(=O)CC(C)(C)CC1=Nc1ccccc1OC` the value was 276; for `CC(=O)NC1CC2CCCC(C1)N2C(=O)Nc1ccc(Cl)c(C(F)(F)F)c1` (stereo unspecified), 174; for `CCCCn1c(O)c(N=NC(=O)c2ccccc2NS(=O)(=O)c2cccs2)c2ccccc21`, 280.
The same measure, in the same setting: under `Cc1c(C(=O)N2CCc3ccccc3C2)oc2ccc(S(=O)(=O)N3CCCCCC3)cc12` stands 274.
Compound `COc1cc2[nH]c(=S)nc(Nc3ccc(NC(C)=O)cc3)c2cc1OC` gave a GTP binding signal, raw median fluorescence (lower = inhibition) (MCF (arbitrary fluorescence units)) of 118.
As to `O=C(CSc1nnc2c(n1)[nH]c1ccccc12)Nc1ccc(S(=O)(=O)Nc2ncccn2)cc1`, the GTP binding signal, raw median fluorescence (lower = inhibition) (MCF (arbitrary fluorescence units)) worked out at 148.
Still for that read-out and setting: for `CCCN1C(=O)/C(=C\C=C2/Sc3ccccc3N2CC)SC1=S` the value was 181; for `C=CCn1c(COc2ccc(F)cc2)nnc1SCC(=O)c1c[nH]c2c(CC)cccc12`, 190; for `O=C(CSc1ccc2nnc(-c3ccccn3)n2n1)Nc1ccc2c(c1)OCO2`, 120.
On to `COc1ccccc1C(=O)Nc1nc(-c2ccc3c(c2)OCCO3)cs1`, for which the GTP binding signal, raw median fluorescence (lower = inhibition) (MCF (arbitrary fluorescence units)) was 216.
`COc1ccc(O)c(-c2cc(C(F)(F)C(F)F)nc(-c3ccccc3)n2)c1` displayed a GTP binding signal, raw median fluorescence (lower = inhibition) (MCF (arbitrary fluorescence units)) of 183.
